We go through 40 molecules from PubChem BioAssay (NCATS).

Inconclusive results are not listed. A number with no mark means an inactive call. Calls of active or inactive are those of the source. The call rests on the fitted dose curve.

The nature of assay [1]: Primary qHTS for Huh7 cytotoxicity: counterscreen for inhibitors of MERS-S pseudotyped particle cell entry (AID 1479147). For orientation: qHTS replaces the single test concentration by a dilution series.
Assay [2] can be described thus: Primary qHTS for inhibitors of MERS-S pseudo-typed particle cell entry (AID 1479149). Further: nearly all actives have a fitted effect of over 60% in size. Further: potency means the concentration at half of the fitted maximal effect.
Assay [3] can be described thus: Primary qHTS for Vero E6 cytotoxicity: counterscreen for inhibitors of SARS-S pseudo-typed particle cell entry (AID 1479150).
On the % scale 0 is the no-effect control and ±100 the full control effect.

In the case of `CCCOC(=O)c1ccccc1`, the Potency entry in assay [1], in assay [2] and in assay [3] was “inactive” in each case.
For `CC1(C)S[C@@H]2[C@H](NC(=O)C(c3ccccc3)S(=O)(=O)O)C(=O)N2[C@H]1C(=O)O` (stereo not given in full), the Potency entry in assay [1], in assay [2] and in assay [3] was “inactive” throughout.
In the case of `Cc1c(C)c2c(c(C)c1O)CCC(C)(COc1ccc(CC3SC(=O)NC3=O)cc1)O2` (stereo not given), the Potency entry in assay [1] and in assay [3] was “inactive” throughout. In addition, the Potency in assay [2] is 25.1 µM (active).
Take `NCCCC[C@H](N[C@@H](CCc1ccccc1)C(=O)O)C(=O)N1CCC[C@H]1C(=O)O`: the Potency result in assay [1], in assay [2] and in assay [3] was “inactive” throughout.
For the molecule `COc1c(N2C[C@@H]3CCCN[C@@H]3C2)c(F)cc2c(=O)c(C(=O)O)cn(C3CC3)c12`, the Potency entry in assay [1], in assay [2] and in assay [3] was “inactive” throughout.
Regarding `Cc1ccnc(NS(=O)(=O)c2ccc(N)cc2)n1`, the Potency entry in assay [1], in assay [2] and in assay [3] was “inactive” each time.
As to `CCCCC(CC)CNC(=O)CC(C)OC(=O)CCC(=O)O` (stereo not given), the Potency result in assay [1], in assay [2] and in assay [3] was “inactive” throughout.
For `Cc1c(N(C)CS(=O)(=O)O)c(=O)n(-c2ccccc2)n1C`, the Potency entry in assay [1], in assay [2] and in assay [3] was “inactive” in each case.
For the molecule `CN(C)C(=O)Oc1ccc[n+](C)c1`, the Potency result in assay [1], in assay [2] and in assay [3] was “inactive” throughout.
For the molecule `CC(C)(Sc1cc(C(C)(C)C)c(O)c(C(C)(C)C)c1)Sc1cc(C(C)(C)C)c(O)c(C(C)(C)C)c1`, the Potency entry in assay [1], in assay [2] and in assay [3] was “inactive” throughout.
Regarding `O=C(NCCO[N+](=O)[O-])c1cccnc1`, the Potency entry in assay [1], in assay [2] and in assay [3] was “inactive” each time.
As to `O=C(OOC(=O)c1ccccc1)c1ccccc1`, the Potency entry in assay [1], in assay [2] and in assay [3] was “inactive” each time.
Regarding `C=C1[C@H](CO)[C@@H](O)C[C@@H]1n1cnc2c(=O)[nH]c(N)nc21`, the Potency entry in assay [1], in assay [2] and in assay [3] was “inactive” in each case.
`CCN1C(=O)NC(c2ccccc2)C1=O` (stereo not given): the Potency result in assay [1], in assay [2] and in assay [3] was “inactive” each time.
For the molecule `CC(C)(C)NCC(O)c1cc(O)cc(O)c1` (stereo not given), the Potency result in assay [1], in assay [2] and in assay [3] was “inactive” each time.
Regarding `CC(=O)Oc1cc(C(C)C)c(OCCN(C)C)cc1C`, the Potency entry in assay [1], in assay [2] and in assay [3] was “inactive” each time.
Regarding `CCCCCCCCCCOc1cc2c(=O)c(C(=O)OCC)c[nH]c2cc1OCC`, the outcome in assay [1] and in assay [2] was “inactive [at 5.34 µM]” each time. In addition, in assay [3], the activity change, negative = cytotoxicity is 1.57% [at 5.34 µM].
Take `COc1ccc(C(=O)NCc2ccc(OCCN(C)C)cc2)cc1OC`: the Potency result in assay [1], in assay [2] and in assay [3] was “inactive” in each case.
Take `CCCCCCNC(=O)n1cc(F)c(=O)[nH]c1=O`: the Potency entry in assay [1] and in assay [3] was “inactive” throughout. Further, the Potency in assay [2] is 5.01 µM (active).
As for `NC(CS)C(=O)O` (stereo not given), the Potency entry in assay [1], in assay [2] and in assay [3] was “inactive” throughout.
On to `O=C(NCC(O)CO)c1c(I)c(C(=O)NCC(O)CO)c(I)c(N(CCO)C(=O)CO)c1I` (stereo not given), for which the Potency result in assay [1], in assay [2] and in assay [3] was “inactive” in each case.
Regarding `CC(N=C(NC#N)Nc1ccncc1)C(C)(C)C` (stereo not given), the Potency entry in assay [1], in assay [2] and in assay [3] was “inactive” each time.
With `COc1ccc(C(=O)c2ccccc2O)c(O)c1`, the Potency entry in assay [1], in assay [2] and in assay [3] was “inactive” in each case.
For `Cc1nc2ccc(CN(C)c3ccc(C(=O)N[C@@H](CCC(=O)O)C(=O)O)s3)cc2c(=O)[nH]1`, the Potency entry in assay [1], in assay [2] and in assay [3] was “inactive” each time.
For the molecule `C=CCN1CCc2nc(N)sc2CC1`, the Potency result in assay [1], in assay [2] and in assay [3] was “inactive” in each case.
As to `CN1CCN2c3ncccc3Cc3ccccc3C2C1` (stereo not given), the Potency result in assay [1], in assay [2] and in assay [3] was “inactive” in each case.
As for `Cc1ccc(C(=O)C(C)CN2CCCCC2)cc1` (stereo not given), the Potency result in assay [1], in assay [2] and in assay [3] was “inactive” each time.
Turning to `CCCCCN(CCCOC)C(=O)C(CCC(=O)O)NC(=O)c1ccc(Cl)c(Cl)c1` (stereo not given), the Potency entry in assay [1], in assay [2] and in assay [3] was “inactive” throughout.
`O=C(OCC1(COC(=O)c2cccnc2)CCCC(COC(=O)c2cccnc2)(COC(=O)c2cccnc2)C1O)c1cccnc1`: the Potency result in assay [1], in assay [2] and in assay [3] was “inactive” each time.
`CCCNC(C)C(=O)Nc1c(C)csc1C(=O)OC` (stereo not given): the Potency entry in assay [1], in assay [2] and in assay [3] was “inactive” in each case.
In the case of `CCOc1ccc(NS(=O)(=O)c2ccc(N)cc2)nn1`, the Potency entry in assay [1], in assay [2] and in assay [3] was “inactive” throughout.
In the case of `COc1ccc2c(c1)c(CC(=O)OC/C=C(\C)CC/C=C(\C)CCC=C(C)C)c(C)n2C(=O)c1ccc(Cl)cc1`, the Potency result in assay [1], in assay [2] and in assay [3] was “inactive” in each case.
As to `Nc1nc(N)nc(-c2cc(Cl)ccc2Cl)n1`, the Potency result in assay [1], in assay [2] and in assay [3] was “inactive” each time.
As to `CC(CCc1ccc(O)cc1)NCCc1ccc(O)c(O)c1` (stereo not given), the Potency result in assay [1], in assay [2] and in assay [3] was “inactive” in each case.
Turning to `C[N+](C)(C)CCCCCC[N+](C)(C)C`, the Potency result in assay [1], in assay [2] and in assay [3] was “inactive” in each case.
Consider `O=C(C1CCCCC1)N1CC(=O)N2CCCc3ccccc3C2C1` (stereo not given), for which the Potency result in assay [1], in assay [2] and in assay [3] was “inactive” throughout.
Take `O=c1c(-c2ccc(O)cc2)coc2cc(O)cc(O)c12`: the Potency entry in assay [1], in assay [2] and in assay [3] was “inactive” each time.
In the case of `CO/N=C(/C(=O)N[C@@H]1C(=O)N2C(C(=O)[O-])=C(C[n+]3ccn4ncccc43)CS[C@H]12)c1nsc(N)n1`, the Potency entry in assay [1], in assay [2] and in assay [3] was “inactive” each time.
In the case of `NC(CO)(CO)CO`, the Potency entry in assay [1], in assay [2] and in assay [3] was “inactive” throughout.
For the molecule `C=CC1=C(C(=O)O)N2C(=O)[C@@H](NC(=O)/C(=N\O)c3csc(N)n3)[C@H]2SC1` (stereo in doubt), the Potency entry in assay [1], in assay [2] and in assay [3] was “inactive” throughout.
